According to PubChem BioAssay AID1159580 (chemical genetic matrix, 2015):
Values joined by “and” are separate entries in the source; they are usually repeats but may differ in a detail not shown here. Equal values may be shown once. Among all 5,500 compounds or so, about 2,000 (36%) were called active. Not shown: some 18% with an inconclusive outcome. Rule as the data show it: active = normalized growth mostly below about 0.91 (no sharp cut-off); inconclusive = no clear call, values can overlap the other calls; inactive = mostly above about 0.92. Some of the results follow.

Experiment: chemical genetic growth profiling, strain panel (AID 1159580);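 also: tested at 20 µM; growth read once vehicle control cultures reached saturation at 30 °C; 1 = growth at the plate median or of vehicle wells; lower values mean less growth of the strain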
Conditions: S. cerevisiae deletion strains, growth OD

Measured: normalized growth

CC(CCC(=O)O)[C@H]1CCC2C3C(C[C@H](O)[C@@]21C)[C@@]1(C)CC[C@@H](O)C[C@H]1C[C@H]3O (some centres not stated)
inactive: locus YAL013W, strain DEP1, hits give low values 1.01 | locus YAL021C, strain ccr4, hits give low values 1.08 | locus YAL026C, strain drs2, hits give low values 1.03 | locus YAL030W, strain snc1, hits give low values 1.01 | locus YBL061C, strain skt5, hits give low values 1 | locus YBR009C, strain hhf1, hits give low values 1.05 | locus YBR021W, strain FUR4, hits give low values 0.995 | locus YBR023C, strain chs3, hits give low values 1.01 | locus YBR171W, strain sec66, hits give low values 1.02 | locus YBR229C, strain ROT2, hits give low values 1.01 | locus YBR231C, strain swc5, hits give low values 1 | locus YBR279W, strain paf1, hits give low values 1.02 | locus YCL011C, strain gbp2, hits give low values 1.02 | locus YCL016C, strain dcc1, hits give low values 1 | locus YCL029C, strain bik1, hits give low values 1.02 | locus YCL061C, strain MRC1, hits give low values 1.01 | locus YCL069W, strain vba3, hits give low values 1.02 | locus YCR088W, strain abp1, hits give low values 1.01 | locus YDL005C, strain med2, hits give low values 1.01 | locus YDL035C, strain GPR1, hits give low values 1.03 | locus YDL040C, strain nat1, hits give low values 1.02 | locus YDL074C, strain BRE1, hits give low values 1.02 | locus YDL101C, strain DUN1, hits give low values 1.02 | locus YDL185W, strain tfp1, hits give low values 1 | locus YDL192W, strain arf1, hits give low values 1.01 | locus YDR001C, strain nth1, hits give low values 1.02 | locus YDR069C, strain doa4, hits give low values 1.02 | locus YDR101C, strain arx1, hits give low values 0.985 | locus YDR137W, strain rgp1, hits give low values 0.991 | locus YDR159W, strain sac3, hits give low values 1.03 | locus YDR162C, strain NBP2, hits give low values 1.02 | locus YDR195W, strain ref2 1.03 | locus YDR297W, strain sur2, hits give low values 0.998 | locus YDR318W, strain mcm21, hits give low values 1.01 | locus YDR334W, strain swr1, hits give low values 1.03 | locus YDR335W, strain msn5, hits give low values 0.986 | locus YDR388W, hits give low values 1 | locus YDR392W, strain spt3, hits give low values 0.958 | locus YDR502C, strain sam2, hits give low values 1.01 | locus YEL003W, strain gim4, hits give low values 1.02 | locus YEL037C, strain rad23, hits give low values 1.03 | locus YEL061C, strain CIN8 (second series), hits give low values 1.02 | locus YEL061C, strain CIN8, hits give low values 1.03 | locus YER015W, strain faa2, hits give low values 0.982 | locus YER016W, strain bim1, hits give low values 0.99 | locus YER110C, hits give low values 1 | locus YER111C, strain swi4, hits give low values 1.03 | locus YER155C, strain BEM2 (second series), hits give low values 1.02 | locus YER155C, strain BEM2, hits give low values 1.01 | locus YER167W, strain BCK2, hits give low values 1.02 | locus YFR010W, strain ubp6, hits give low values 1.03 | locus YGL078C, strain dbp3, hits give low values 1.01 | locus YGL086W, strain mad1, hits give low values 1 | locus YGL167C, strain pmr1, hits give low values 0.995 | locus YGL173C, strain kem1, hits give low values 1.04 | locus YGL227W, strain vid30, hits give low values 1.01 | locus YGL240W, strain doc1, hits give low values 1.01 | locus YGL248W, strain PDE1, hits give low values 1.02 | locus YGL253W, strain hxk2, hits give low values 1.02 | locus YGR135W, strain pre9, hits give low values 0.993 | locus YGR252W, strain gcn5, hits give low values 0.965 | locus YHR013C, strain ard1, hits give low values 1.03 | locus YHR027C, strain rpn1, hits give low values 0.994 | locus YHR030C, strain SLT2, hits give low values 1.01 and 0.992 | locus YHR079C, strain IRE1 (second series), hits give low values 1 | locus YHR079C, strain IRE1, hits give low values 0.975 | locus YHR094C, strain hxt1, hits give low values 1 | locus YHR129C, strain ARP1, hits give low values 1.02 | locus YHR142W, strain chs7, hits give low values 1.05 | locus YHR200W, strain rpn10, hits give low values 0.994 | locus YIL066C, strain RNR3, hits give low values 1 | locus YIL073C, strain SPO22, hits give low values 1 | locus YIL125W, strain kgd1, hits give low values 1.01 | locus YIR030C, strain dcg1, hits give low values 1 | locus YJL092W, strain hpr5, hits give low values 1.01 | locus YJL095W, strain BCK1 (second series), hits give low values 1.01 | locus YJL095W, strain BCK1, hits give low values 1.02 and 0.977 | locus YJL115W, strain asf1, hits give low values 1.03 | locus YJL129C, strain trk1, hits give low values 1.05 | locus YJL134W, strain LCB3, hits give low values 1.01 | locus YJL154C, strain vps35, hits give low values 1.02 | locus YJL164C, strain tpk1, hits give low values 1.06 | locus YJL166W, strain qcr8, hits give low values 1.03 | locus YJL168C, strain set2, hits give low values 1.01 | locus YJL187C, strain SWE1 (second series), hits give low values 1.01 | locus YJL187C, strain SWE1, hits give low values 1.01 | locus YJR043C, strain POL32, hits give low values 0.994 | locus YJR066W, strain TOR1, hits give low values 0.93 | locus YKL009W, strain mrt4, hits give low values 0.959 | locus YKL068W, hits give low values 1.02 | locus YKL085W, strain MDH1 (second series), hits give low values 1 | locus YKL085W, strain MDH1, hits give low values 1 | locus YKL160W, strain elf1, hits give low values 0.995 | locus YKR001C, strain vps1, hits give low values 1.01 | locus YKR026C, strain gcn3, hits give low values 1.02 | locus YKR091W, strain srl3, hits give low values 1.02 | locus YLL001W, strain dnm1, hits give low values 0.989 | locus YLL026W, hits give low values 1.01 | locus YLL041C, strain sdh2, hits give low values 1.02 | locus YLR027C, strain aat2, hits give low values 1.02 | locus YLR039C, strain RIC1, hits give low values 1.09 | locus YLR058C, strain SHM2, hits give low values 1.02 | locus YLR102C, strain apc9, hits give low values 0.998 | locus YLR113W, strain HOG1, hits give low values 0.983 | locus YLR221C, strain rsa3, hits give low values 1.01 | locus YLR258W, strain gsy2, hits give low values 1.04 | locus YLR262C, strain YPT6 (second series), hits give low values 1.05 | locus YLR262C, strain YPT6, hits give low values 1.11 | locus YLR268W, strain sec22, hits give low values 0.986 | locus YLR320W, strain mms22, hits give low values 1.03 | locus YLR330W, strain CHS5, hits give low values 1.01 | locus YLR342W, strain FKS1 (second series), hits give low values 1.01 | locus YLR342W, strain FKS1, hits give low values 1 | locus YLR357W, strain rsc2, hits give low values 1.01 | locus YLR370C, strain arc18, hits give low values 0.999 | locus YLR371W, strain rom2, hits give low values 1 | locus YLR384C, strain iki3, hits give low values 0.991 | locus YLR418C, strain cdc73, hits give low values 0.994 | locus YML016C, strain PPZ1, hits give low values 1.03 | locus YML032C, strain rad52, hits give low values 0.995 | locus YML120C, strain ndi1, hits give low values 0.998 | locus YML124C, strain tub3, hits give low values 1.01 | locus YMR058W, strain fet3, hits give low values 1.03 | locus YMR078C, strain ctf18, hits give low values 1 | locus YMR125W, strain sto1, hits give low values 1.02 | locus YMR129W, hits give low values 0.991 | locus YMR205C, strain PFK2, hits give low values 1.02 | locus YMR223W, strain ubp8, hits give low values 1.02 | locus YMR231W, strain pep5, hits give low values 1.02 | locus YMR307W, strain GAS1, hits give low values 0.983 | locus YNL067W, strain RPL9B, hits give low values 1.02 | locus YNL071W, strain lat1, hits give low values 1.03 | locus YNL128W, strain TEP1, hits give low values 1.02 | locus YNL183C, strain NPR1, hits give low values 0.925 | locus YNL209W, strain ssb2, hits give low values 0.993 | locus YNL233W, strain BNI4, hits give low values 1.01 | locus YNL248C, strain rpa49, hits give low values 1.02 | locus YNL250W, strain rad50, hits give low values 1.01 | locus YNL271C, strain bni1, hits give low values 1 | locus YNL298W, strain CLA4, hits give low values 0.999 | locus YNL307C, strain MCK1, hits give low values 1 | locus YNL322C, strain KRE1 (second series), hits give low values 1.01 | locus YNR049C, strain mso1, hits give low values 0.986 | locus YNR052C, strain pop2, hits give low values 1.03 | locus YOL006C, strain TOP1, hits give low values 1.07 | locus YOL012C, strain htz1 1.17 | locus YOL147C, strain pex11, hits give low values 1.01 | locus YOR001W, strain rrp6, hits give low values 1.02 | locus YOR061W, strain CKA2, hits give low values 1.02 | locus YOR069W, strain VPS5, hits give low values 1.02 | locus YOR070C, strain gyp1, hits give low values 1 | locus YOR080W, strain dia2, hits give low values 1.01 | locus YOR083W, strain WHI5, hits give low values 1.01 | locus YOR106W, strain vam3, hits give low values 1.07 | locus YOR136W, strain idh2, hits give low values 1.01 | locus YOR144C, strain elg1, hits give low values 1 | locus YOR184W, strain ser1, hits give low values 1 | locus YOR231W, strain MKK1, hits give low values 0.981 | locus YOR265W, strain rbl2, hits give low values 1 | locus YOR270C, strain vph1, hits give low values 1.11 | locus YOR290C, strain snf2, hits give low values 0.982 | locus YOR316C, strain cot1, hits give low values 1 | locus YPL051W, strain arl3, hits give low values 1.01 | locus YPL078C, strain atp4, hits give low values 1.03 | locus YPL106C, strain sse1, hits give low values 1.01 | locus YPL240C, strain hsp82, hits give low values 0.996 | locus YPL256C, strain CLN2, hits give low values 0.957 | locus YPR119W, strain clb2, hits give low values 1 | locus YPR141C, strain kar3, hits give low values 1.01 | locus YPR163C, strain tif3, hits give low values 0.992 | locus YPR167C, strain met16, hits give low values 1.03 | strain wtn01, hits give low values 0.993
